# In the library only some 2.5% were active in any assay of this set; here they are far more common.
# MEKK3 PB1 HTS = MEKK3-MEK5 PB1 interaction, increase or decrease; binding response (% of control), % at 10 µM; Q99759; bead-based flow cytometry, Alexa488-MEK5 binding to MEKK3; actives lie on both sides; 0 = blocked by unlabeled MEK5, 100 = vehicle; 1.4% of 290,000 active;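 active means binding response more than 3 SD above or below the average of its plate-row segment, actives on both sides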;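 further: Alexa488 bead fluorescence after subtracting the streptavidin-only scavenger bead signal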
# Target sequence (Q99759 whole entry, looked up): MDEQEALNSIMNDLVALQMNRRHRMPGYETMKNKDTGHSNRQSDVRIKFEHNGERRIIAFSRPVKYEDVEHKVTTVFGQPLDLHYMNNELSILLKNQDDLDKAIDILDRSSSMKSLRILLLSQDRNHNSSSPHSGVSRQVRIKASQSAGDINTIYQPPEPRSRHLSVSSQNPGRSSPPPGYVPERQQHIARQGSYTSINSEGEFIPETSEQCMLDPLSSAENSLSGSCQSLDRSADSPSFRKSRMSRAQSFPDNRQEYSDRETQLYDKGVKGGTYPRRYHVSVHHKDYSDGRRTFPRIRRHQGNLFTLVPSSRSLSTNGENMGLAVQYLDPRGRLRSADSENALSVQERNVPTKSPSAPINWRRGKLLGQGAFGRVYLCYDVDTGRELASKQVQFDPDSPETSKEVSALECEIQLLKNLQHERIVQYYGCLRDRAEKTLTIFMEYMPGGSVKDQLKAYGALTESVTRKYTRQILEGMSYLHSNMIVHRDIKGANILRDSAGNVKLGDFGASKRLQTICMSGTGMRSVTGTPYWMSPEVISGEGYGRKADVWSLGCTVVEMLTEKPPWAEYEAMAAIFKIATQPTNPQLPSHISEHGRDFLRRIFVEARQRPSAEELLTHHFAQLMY
# MEKK2 mut-MEK5 = signal of MEK5 binding to mutant human MEKK2 PB1 domain | percent response, % at 10 µM | bead flow cytometry, Alexa488-MEK5 binding to MEKK2 mutant | 0.35% of 290,000 active; in the data active means percent response above about 24%, passing the limit was not always enough
# UBC13 polyUb = inhibitors of human UBC13 polyubiquitin chain formation. TR-FRET. 0.47% of 330,000 active. AID 485273. inhibition, % at 20 µM. P61088; in the data active means inhibition above about 45%, passing the limit was not always enough
# MEKK2wt PB1 HTS = raises or lowers MEK5 binding to wildtype human MEKK2 PB1 domain | 1.1% of 290,000 active | bead flow cytometry, Alexa488-MEK5 binding to MEKK2 WT; actives lie on both sides | binding response (% of control), % at 10 µM | AID 1531 | Q9Y2U5; in the data active means binding response below about 67% or above about 130%
# Rce1 inh = blocks yeast Ras-converting enzyme; calls only; 0.27% of 290,000 active; yeast membranes, quenched prenylated peptide cleavage fluorescence; AID 2563;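 active means fall in fluorescence gain of 50% or more versus controls, with final raw signal at or below 3038400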;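 further: plate controls were neutral control wells for no effect and wells lacking membranes for full effect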
# Casp3 counter = counter-screen for UBC13 inhibitors: human caspase-3 inhibition; shares compounds with UBC13 polyUb; Recombinant caspase-3, Caspase-Glo 3/7 luminescence, 60 min; inhibition, % at 20 µM; 4% of 1,400 active;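 active means mean inhibition across replicates above about 26%, limit read from the data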;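 further: plate controls were DMSO with caspase-3 for no effect and DMSO wells lacking enzyme for full effect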
# UBC13 confirm = confirmation of human UBC13 polyubiquitin inhibitors; inhibition, % at 10 µM; AID 488859; 68% of 1,400 active; shares compounds with UBC13 polyUb; UBC13 polyubiquitination, TR-FRET, biochemical; in the data active means inhibition above about 45%
# Active calls of the source: *; i = inactive; ? = inconclusive; . = no result given.
SMILES,MEKK3 PB1 HTS,MEKK2 mut-MEK5,UBC13 polyUb,MEKK2wt PB1 HTS,Rce1 inh,Casp3 counter,UBC13 confirm
Cc1cccc2c1-c1sc(C(=O)NCCCN3CCCC(C)C3)cc1CO2 (stereo unspecified),105,24*,67*,171*,i,4,97*
CCOC(=O)c1c(C)n(-c2ccc(C)cc2)c2ccc(OCC(O)CNCCCO)cc12 (stereo unspecified),106,40,62*,181*,i,0,64*
c1ccc(C[C@H]2CNCCN2CCCCC2CCCCC2)cc1,.,.,61*,.,i,3,68*
Cc1ccccc1Nc1nnc(-c2ccc(C(=O)NCCO)cc2)c2ccccc12,99,-2,-6,100,i,.,.
COc1cccc(C(=O)Nc2ccc3nc(N4CCN(c5ncccn5)CC4)cc(C)c3c2)c1OC,104,1,10,101,.,.,.
Fc1ccc(-c2nc3ccccn3c2NCc2ccc3c(c2)OCO3)cc1,88,-3,22,92,i,.,.
O=C(N/N=C/c1ccccn1)c1cc(-c2ccccc2Cl)n[nH]1,90,-13,47*,88,i,-2,42
O=C(Nc1nc2ccccc2[nH]1)c1cccc(F)c1,103,5,-3,107,i,.,.
COc1cccc(C(=O)Nc2ccccc2OC(F)(F)F)c1,100,-3,-3,101,i,.,.
Cn1c(SCC(=O)NCC2CCCO2)ncc(C(=O)Nc2ccc(F)cc2)c1=O (stereo unspecified),.,.,59*,.,i,96*,60*
COc1ccc2nc(C)cc(N/N=C/c3ccccc3)c2c1,.,.,53*,.,.,6,49*
CCOc1cccc2sc(N(CCCN(C)C)C(=O)c3ccc(S(=O)(=O)N(CC)Cc4ccccc4)cc3)nc12,113,54*,51*,227*,i,-4,93*
Cn1c(=O)c2c(SCC(=O)N3CCN(c4ccccc4)CC3)nc(C3CC3)nc2n(C)c1=O,103,9,63*,98,i,-2,?
c1ccc(C[C@H]2CN=C(Nc3ccccc3)N2CCCC2CCCCC2)cc1,.,.,48*,.,.,-1,26
CCCCN(C(=O)c1ccco1)c1nnc(-c2cc(OC)c(OC)c(OC)c2)s1,103,4,50*,104,i,2,38
CC(=O)Nc1cccc(NC(=O)CSc2ncc(C(=O)Nc3ccc(F)cc3)c(=O)n2C)c1,.,.,51*,.,i,97*,38
O=C(c1ccc2c(c1)[nH]c(=S)n1c3ccccc3nc21)N1CCN(c2ncccn2)CC1,100,2,?,101,i,.,.
O=C(Nc1ccccc1)N1CCN(c2nc(-c3ccccc3)ns2)CC1,96,-3,49*,97,i,-1,63*
CC(=O)Nc1ccc(NC(=O)CSc2ncc(C(=O)Nc3ccc(F)cc3)c(=O)n2C)cc1,.,.,71*,.,i,98*,62*
CC(C)N(Cc1ccccc1)C(=O)CN1C(=O)NC2(CCCCCC2)C1=O,.,.,11,.,.,.,.
CCCCC1=CC2=C(c3ccco3)C(=O)C(C)(OC(=O)c3ccc(OC)cc3)C(=O)C2=CN1Cc1ccccc1 (stereo unspecified),105,1,38,101,i,.,.
CCOc1ccc(C(=O)NN2CCOCC2)cc1,97,-5,-3,102,i,.,.
COc1ccc(CCN(/C=C2\Sc3ccccc3C2=O)C(C)=O)cc1OC,92,-16,52*,90,i,0,34
COc1cc(S(=O)(=O)NCc2ccc(F)cc2)ccc1-n1cnnn1,101,0,3,103,i,.,.
CCc1cccc2c(C(=O)C(F)(F)F)cn(CC(=O)NCC3CCCO3)c12 (stereo unspecified),105,4,-3,107,.,.,.
CC(C(=O)Nc1ccncc1)(c1ccccc1)c1ccccc1,88,-7,9,88,i,.,.
